ID4 binder = binders of human ID4 protein, primary screen, biochemical, small molecule microarray, single point. 31,000 compounds, 1.2% hits. calls only. Flag-ID4 binding, fluorescence F/B. DNA-binding protein inhibitor ID-4 (Homo sapiens), P47928; call rule not given here;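 also: a binder raises fluorescence above local background on the spot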
Target sequence (P47928 whole entry, looked up): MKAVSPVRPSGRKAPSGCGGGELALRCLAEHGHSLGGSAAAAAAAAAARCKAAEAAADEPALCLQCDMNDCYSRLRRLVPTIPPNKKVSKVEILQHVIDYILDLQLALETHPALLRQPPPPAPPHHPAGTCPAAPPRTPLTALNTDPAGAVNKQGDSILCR
p53 PUMA act = mutant p53 pathway re-activators, primary screen, cell-based, SW480, luciferase, single point, HTS | SW480 PUMA-promoter luciferase, p53 mutant reactivation | activation, % at 9.98 µM | 28,000 compounds, 1.5% hits; in the data active = activation above about 52%
STK33 inh = STK33 kinase inhibitors, primary screen, biochemical, luminescence, ADP-Glo, MBP substrate; 27,000 compounds, 0.44% hits; Serine/threonine-protein kinase 33 (Homo sapiens), Q9BYT3; inhibition, % at 12.5 µM; in the data active = inhibition above about 20%
Active calls of the source: *; i = inactive; x = no result shown; + = active, no number. This is a sample that favours compounds with a hit; in the whole collection about 2.1% have one here.

SMILES	ID4 binder	p53 PUMA act	STK33 inh
Cc1noc(C)c1S(=O)(=O)N(C)C[C@@H]1Oc2ccc(NC(=O)NC(C)C)cc2CC(=O)N([C@@H](C)CO)C[C@@H]1C	i	-1.3	0.5
COc1cc2c(cc1OC)CN(C(=O)[C@@H]1[C@H]3C(=O)O[C@H](c4ccccc4)[C@H](c4ccccc4)N3[C@H](c3ccc(OCCO)cc3)[C@@]13C(=O)Nc1ccc(C#CC4=CCCCC4)cc13)CC2	x	x	18.3
COc1ccc(NC(=O)N(C)C[C@@H]2Oc3ncc(/C=C/c4ccccc4)cc3C(=O)N([C@H](C)CO)C[C@@H]2C)cc1	x	x	0.9
O=C(O)C[C@@H]1C=C[C@H](NC(=O)Nc2ccccc2)[C@H](CO)O1	i	x	x
Cc1ccc(S(=O)(=O)N(C)CC(=O)Nc2ccc(F)cc2)cc1	i	0.2	-2.8
O=c1c(-c2ccc(O)cc2)coc2cc(O)cc(O)c12	i	53.0*	8.7
COc1cc(-c2oc3cc(O)cc(O)c3c(=O)c2O)ccc1O	i	x	52.5*
COc1cc(CO)ccc1OCc1cccc(C(=O)O)c1	i	-73.3	-4.8
CC(C)Cc1ccc(/C=C/C(=O)N2CCOCC2)cc1	i	80.6*	x
Cc1nnc(SCC(=O)NC2CCCCCC2)n1-c1ccccc1	i	-3.1	0.9
N#Cc1c(-c2ccccc2)nc(SCC(=O)Nc2ccc(Oc3ccccc3)cc2)[nH]c1=O	i	12.5	-6.5
Cc1ccc(OCCCn2c(CO)nc3ccccc32)cc1	i	63.0*	-0.9
CCc1c(O)nc(SCC(=O)Nc2ccc(C(C)=O)cc2)[nH]c1=O	+	11.0	-2.2
CCc1cccc(OCC(=O)Nc2ccc(OC)cc2[N+](=O)[O-])c1	i	91.0*	1.3
COc1ccc(CCNC(=O)C2OCCc3ccccc32)cc1OC (stereo unspecified)	+	-4.7	-0.7
CC(=O)c1ccc(NC(=O)CSc2nc(O)c(-c3ccccc3)c(=O)[nH]2)cc1	i	28.6	-3.0
CCC(=O)Nc1ccc(C(=O)Nc2cc(OC)ccc2NC(=O)c2ccco2)cc1	i	1.5	1.0
CSc1ccccc1NC(=O)Cn1c(-c2cscn2)nc2ccccc21	i	0.6	0.9
c1csc(-c2nn3c(C4COc5ccccc5O4)nnc3s2)c1 (stereo unspecified)	i	68.2*	0.4
O=S(=O)(NC1CCN(Cc2ccc(OCCO)cc2)CC1)c1cccc2cccnc12	i	x	x
Cc1ccc2c(CC(=O)Nc3cccc([N+](=O)[O-])c3)coc2c1C	i	69.0*	3.7
C=C1C(=O)O[C@@H]2C3C(=C(C)[C@@H](O)[C@@H](OC(=O)/C(=C/C)COC(C)=O)[C@@H]12)C(=O)[C@H]1O[C@@]31C (stereo partly specified)	i	x	-1.7
Cc1noc(C)c1S(=O)(=O)N(C)C[C@H]1Oc2ccc(N(C)C)cc2CC(=O)N([C@@H](C)CO)C[C@@H]1C	i	12.6	1.5
CC(=O)Nc1ccc(C(=O)Nc2ccc(OCC(=O)O)cc2)cc1	i	-4.0	1.2
COc1ccc(S(=O)(=O)Nc2ccc3c(c2)CC(=O)N([C@@H](C)CO)C[C@@H](C)[C@@H](CN(C)CC2CC2)O3)cc1	i	14.4	0.4
SMILES	ID4 binder	p53 PUMA act	STK33 inh
CC(Oc1ccc(Br)cc1)c1nc(-c2ccccn2)no1 (stereo unspecified)	i	60.3*	-1.1
O=C1c2ccccc2S(=O)(=O)N1CC(O)Cn1ccc2ccccc21 (stereo unspecified)	+	17.1	-4.5
COc1ccccc1C(=O)n1nc(-c2ccccc2)nc1NCc1ccco1	i	23.0	-1.3
C[C@H]1CN([C@@H](C)CO)C(=O)c2cc(/C=C/c3ccccc3)cnc2O[C@H]1CN(C)C(=O)Nc1ccccc1F	x	-1.3	x
CC1(C)C=Cc2cc3ccc(=O)oc3cc2O1	x	58.4*	x
C[C@@H]1CN([C@@H](C)CO)C(=O)c2cc(NS(C)(=O)=O)ccc2O[C@@H]1CN(C)Cc1ccncc1	x	x	7.3
C[C@H]1CN([C@@H](C)CO)C(=O)c2cccc(N(C)C)c2O[C@@H]1CN(C)C(=O)Nc1ccccc1	i	x	x
C[C@H]1CN([C@@H](C)CO)C(=O)c2cc(NC(=O)Nc3ccc(F)cc3)ccc2O[C@@H]1CN(C)CC1CCCCC1	x	x	2.5
C=CCOC(=O)[C@H]1[C@@H]2C(=O)O[C@@H](c3ccccc3)[C@@H](c3ccccc3)N2[C@@H](c2ccc(OCCOC(=O)[C@H]3C[C@H]4C(=O)N5CCC[C@H]5C(=O)N4[C@H]3c3ccc(O)cc3)cc2)[C@]12C(=O)Nc1ccccc12	i	x	x
COc1ccc(NCC(O)Cn2ccc3ccccc32)cc1 (stereo unspecified)	i	15.6	-1.7
COc1ccc2cc1Oc1ccc(cc1)C[C@H]1c3cc(c(OC)cc3CCN1C)Oc1c(OC)c(OC)cc3c1[C@H](C2)N(C)CC3	x	x	-2.1
COc1ccc(OC(C)c2nc(-c3cccnc3)no2)cc1 (stereo unspecified)	i	-13.7	-1.6
O=C(O)COc1cccc(-c2nc3ccccc3s2)c1	i	-43.1	-2.1
COc1ccc(C#Cc2ccc3c(c2)[C@]2(C(=O)N3)[C@H](c3ccccc3OCCO)N3[C@H](c4ccccc4)[C@H](c4ccccc4)OC(=O)[C@H]3[C@@H]2C(=O)N2CCN(c3ncccn3)CC2)cc1	i	x	9.5
COC(=O)C[C@H]1C=C[C@H](NC(=O)c2ccccc2)[C@@H](CO)O1	i	x	x
Cc1c(NC(=O)COc2ccc(C(C)(C)C)cc2)cccc1C(=O)O	i	24.5	2.4
COC(=O)c1c(NC(=S)Nc2ccc([N+](=O)[O-])cc2OC)sc(C)c1C	i	0.1	1.2
O=C(O)COc1ccc(NC(=O)c2ccc(NC(=O)c3ccco3)cc2)cc1	+	-14.2	12.2
C[C@@H]1CN([C@@H](C)CO)C(=O)c2cc(/C=C/c3ccccc3)cnc2O[C@H]1CN(C)C(=O)Nc1ccccc1F	+	3.3	x
COc1ccc(C(=O)n2nc(-c3ccc(Cl)cc3)nc2NCc2ccco2)cc1OC	i	80.0*	3.2
C[C@@H]1CN([C@@H](C)CO)C(=O)c2cc(NC(=O)NC3CCCCC3)ccc2O[C@@H]1CN(C)S(=O)(=O)c1ccc(Cl)cc1	i	-0.5	x
O=C(/C=C/c1ccc(O)cc1)CC(=O)/C=C/c1ccc(O)cc1	x	5.8	120.0*
COc1ccc(NC(=O)N(C)C[C@@H]2Oc3ccc(NS(=O)(=O)c4cn(C)cn4)cc3C(=O)N([C@H](C)CO)C[C@H]2C)cc1	x	x	0.5
Cc1ccc(-c2cc(C(=O)NCc3ccccn3)no2)cc1	i	48.3	2.5
NC(=O)[C@@H]1[C@H]2C(=O)O[C@H](c3ccccc3)[C@H](c3ccccc3)N2[C@H](c2ccc(OCCO)cc2)[C@@]12C(=O)Nc1ccc(C#CC3=CCCCC3)cc12	x	x	8.7
Cc1noc(C)c1NC(=O)N(C)C[C@H]1Oc2c(NC(=O)c3ccncc3)cccc2C(=O)N([C@@H](C)CO)C[C@@H]1C	i	6.5	x
COc1ccccc1-c1cc(=O)c2c(OC)cccc2o1	x	x	0.3
CC(=O)c1cccc(NC(=O)CNS(=O)(=O)c2ccc(Br)cc2)c1	i	18.8	-4.3
C[C@H](CO)N1C[C@H](C)[C@H](CN(C)C(=O)Nc2ccccc2)Oc2ncc(/C=C/c3ccccc3)cc2C1=O	+	0.1	0.3
O=c1c(O[C@@H]2OC[C@H](O)[C@H](O)[C@H]2O)c(-c2ccc(O)c(O)c2)oc2cc(O)cc(O)c12	x	3.1	7.6

Bioassay records: PubChem, Broad Institute
